mIDH1 inhibitor: human IDH1 R132H inhibition; O75874; IDH1-R132H enzyme, NADPH consumption, diaphorase/resazurin fluorescence; Potency, µM (series often up to 76.6 µM), inactives show at the top dose activity change, negative = inhibition, most hits filed as inhibitors; hit rate 0.093% among 390,000; note: potency is the fitted concentration of half-maximal effect; % is set by controls: 0 for no effect and ±100 for the full control effect; nearly all actives have a fitted effect of over 65% in size
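IDH1-R132H (0.5 ug/mL) preincubated 30 min with compound, then NADPH (0.016 mM) and alpha-KG (2 mM) added; 80 min at RT, pH 7.5. Remaining NADPH coupled via diaphorase/resazurin to fluorescence (540/590 nm); concentration-response curves normalized to no-enzyme control.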
Nrf2 ARE act: activates Nrf2 signaling; AREc32 ARE-luciferase reporter (MCF7-derived line), luminescence, 24 h; Potency, µM (top dose mostly 46.1 µM), for the others: at the top dose activation, hits mostly activators; hit rate 0.31% among 410,000; AID 624171; note: potency is the fitted concentration of half-maximal effect; % of control where 0% means no effect; nearly all actives have a fitted effect of over 65% in size
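For detection, Steady-Glo was added and plates sat 30 min at RT; before that, AREc32_Fluc cells grown overnight in OPTI-MEM/5% FBS had been treated with 23 nL compound for 24 hr at 37 deg C.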
LDHA block: blocks human lactate dehydrogenase A | P00338 | purified LDHA, NADH/diaphorase-resazurin fluorescence; stronger effect = lower value | activity change, % (values are at about 110 or 230 µM) | hit rate 0.15% among 480,000 | AID 1347041; in the data active = activity change below about -30%; inconclusive = mostly about -25% to -30%;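 note: plate controls were DMSO wells for no effect and wells without enzyme for full effect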
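Enzyme activity of human lactate dehydrogenase 5 (2 nM; 0.06 mM NADH, 0.2 mM pyruvate, 5 min, RT) is measured via a resazurin/diaphorase fluorescence readout of residual NADH.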
Nrf2 block: inhibitors of Nrf2 signaling; Potency, µM (series often up to 46 µM), inactives show at the top dose activity change, negative = inhibition, usual class: inhibitors; hit rate 2.1% among 360,000; A549 ARE-Fluc reporter, luciferase luminescence, 18-24 h; note: potency is the fitted concentration of half-maximal effect; % is set by controls: 0 for no effect and ±100 for the full control effect; nearly all actives have a fitted effect of over 60% in size
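A549 ARE_Fluc cells (5000/well, 5% FBS OPTI-MEM) pre-incubated 2 h, then treated with compounds 18-24 h at 37C/5% CO2 in concentration-response. CellTiter-Fluor viability read first; BugLite luciferase luminescence after 15 min at room temperature gives Nrf2 activity.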
A549 tox-1: A549 cytotoxicity, counter-screen for Nrf2 inhibitors. A549 ARE-Fluc cells, CellTiter-Fluor viability, 18-24 h. hit rate 0.16% among 390,000. AID 504648. Potency, µM (titrated, usually from 46 µM), for inactives: at the highest dose activity change, negative = cytotoxicity, hits mostly inhibitors; note: potency is the fitted concentration of half-maximal effect; % is set by controls: 0 for no effect and ±100 for the full control effect
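A549 ARE_Fluc cells in 5% FBS OPTI-MEM were exposed to compounds in concentration-response for 18-24 h at 37 deg C. Viability was read by CellTiter-Fluor fluorescence (Ex 405/Em 525) after 30 min, before the luciferase read.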
12-LOX inh: inhibitors of human 12S-lipoxygenase ALOX12; Potency, µM (series often up to 108 µM), inactives show at the highest dose activity change, negative = inhibition, actives largely listed as inhibitors; P18054; purified 12hLO, xylenol orange hydroperoxide absorbance; AID 1671190; hit rate 1.1% among 580,000; note: potency is the fitted concentration of half-maximal effect; % is set by controls: 0 for no effect and ±100 for the full control effect
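Hydroperoxide product was detected by ferrous iron/xylenol orange as the 573 to 405 nm absorbance ratio. Arachidonic acid at 40 uM (final) was turned over for 30 min at room temperature by 150 nM human 12hLO, pH 7.0 Hepes buffer, after 15 min compound preincubation.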
FLuc enzyme inh: blocks purified firefly luciferase in Nrf2 counterscreen; Potency, µM (highest dose often 57.5 µM), without a hit: top-dose activity change, negative = inhibition, hits mostly inhibitors; shares compounds with Nrf2 block; purified firefly luciferase, luminescence inhibition; hit rate 4% among 1,400; note: potency is the fitted concentration of half-maximal effect; % is set by controls: 0 for no effect and ±100 for the full control effect; nearly all actives have a fitted effect of over 65% in size
Target sequence (P08659 whole entry, looked up): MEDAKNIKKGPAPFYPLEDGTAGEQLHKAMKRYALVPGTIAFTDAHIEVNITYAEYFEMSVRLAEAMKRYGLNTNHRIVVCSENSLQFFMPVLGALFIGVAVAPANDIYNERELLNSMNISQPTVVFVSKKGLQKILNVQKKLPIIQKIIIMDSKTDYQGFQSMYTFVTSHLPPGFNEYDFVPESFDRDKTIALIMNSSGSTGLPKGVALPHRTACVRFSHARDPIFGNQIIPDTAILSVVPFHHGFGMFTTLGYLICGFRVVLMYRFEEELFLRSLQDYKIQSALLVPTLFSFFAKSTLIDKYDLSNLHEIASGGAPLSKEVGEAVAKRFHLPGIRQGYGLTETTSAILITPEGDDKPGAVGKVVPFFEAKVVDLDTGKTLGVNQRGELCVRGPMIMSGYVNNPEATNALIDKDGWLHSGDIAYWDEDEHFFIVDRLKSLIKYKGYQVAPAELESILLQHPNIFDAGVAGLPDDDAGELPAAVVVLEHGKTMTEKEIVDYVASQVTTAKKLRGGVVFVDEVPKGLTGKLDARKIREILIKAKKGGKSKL
A549 tox-2: counter-screen for Nrf2 inhibitors: cytotoxicity in A549 ARE cells | shares compounds with Nrf2 block | A549 ARE-Fluc cells, cytotoxicity counterscreen | Potency, µM (series often up to 46.1 µM), for the others: top-dose activity change, negative = cytotoxicity, usual class: inhibitors | hit rate 2% among 1,400;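 note: potency is the fitted concentration of half-maximal effect; cells exposed to compounds for 18 to 24 hours; % is set by controls: 0 for no effect and ±100 for the full control effect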
Nrf2 ARE inh: confirmation of Nrf2 inhibitors in A549 ARE reporter cells; AID 720524; A549 ARE-firefly luciferase reporter, luminescence; hit rate 74% among 1,400; shares compounds with Nrf2 block; Potency, µM (series often up to 46.1 µM), for the others: top-dose activity change, negative = inhibition, actives largely listed as inhibitors; note: potency is the fitted concentration of half-maximal effect; % is set by controls: 0 for no effect and ±100 for the full control effect; nearly all actives have a fitted effect of over 65% in size
An asterisk follows results filed as active; ? = inconclusive; . = not tested or not shown. Rows were chosen to be rich in hits. Some 2.7% of all compounds tested hit in one or more screens of this group. Unless noted, calls come from the whole dose curve; as a rule, active = well fitted curve in the direction sought with a large enough effect; inconclusive = small, poorly fitted or top-dose-only effect, or another doubt; inactive = no such curve, though single readings can be large; an effect the other way counts as inactive or inconclusive.

SMILES | mIDH1 inhibitor | Nrf2 ARE act | LDHA block | Nrf2 block | A549 tox-1 | 12-LOX inh | FLuc enzyme inh | A549 tox-2 | Nrf2 ARE inh
Cc1oc(-c2cccc(NC(=O)c3ccccn3)c2)nc1CNC(=O)c1ccc(C(F)(F)F)cc1 | . | . | . | . | . | 12% | . | . | .
Cc1nc(NC2CC2)sc1C(=O)NC1CCCC1 | . | . | 7 | . | . | 11% | . | . | .
O=C(CSc1nc2cc(Cl)ccc2s1)NCCc1ccc(F)cc1 | . | . | 8 | . | . | 48% | . | . | .
COc1ccc(Cc2c(-c3ccc(C)cc3)nc3ccc(Cl)cn23)c(C)c1 | . | 0% | -11 | . | . | 40µM* | . | . | .
c1ccc(CNC2CCCCC2)cc1 | . | . | 5 | . | . | 15% | . | . | .
S=c1nccc(-c2ccc(Cl)cc2)[nH]1 | 1% | 2% | -6 | 1% | 1% | 13µM* | . | . | .
Cc1ccc(CNC(=O)C(C)n2ccc3cc(S(=O)(=O)N4CCCC4)ccc32)cc1 (centres undefined) | -1% | 4% | -4 | ? | -4% | -27% | . | . | .
CS(=O)(=O)N1CCCc2cc(C(=O)Nc3cccc(C(F)(F)F)c3)ccc21 | -1% | 1% | -1 | 9.2µM* | -28% | -6% | ? | -16% | ?
CC(C)(C)c1ccc(-c2noc(CCC(=O)NCc3ccco3)n2)cc1 | 1% | 6% | 5 | 0.018µM* | 12µM* | -13% | 1.2µM* | -6% | 0.82µM*
COc1ccc(CN(C)C(=O)c2cccc(NC(=O)CC3SC(N4CCCCC4)=NC3=O)c2)c(OC)c1 (centres undefined) | -4% | -1% | -2 | 8.2µM* | -26% | -16% | -19% | -16% | 6.5µM*
O=C(O)CSc1cc(NS(=O)(=O)c2ccc(Br)cc2)c2ccccc2c1O | 14% | 0% | 17 | 2.3µM* | -16% | ? | 12µM* | -4% | -8%
CC(Sc1nc2ccccc2o1)C(=O)Nc1ccc(Cl)cc1 (centres undefined) | . | . | 10 | . | . | -8% | . | . | .
COc1cccc(NC(=O)N(Cc2cn(C)c3ccccc23)C2CCCCC2)c1 | 4% | 4% | -3 | 3.3µM* | ? | 1% | -11% | ? | ?
CN(CCOc1ccc(Cl)cc1)C(=O)c1cccc(S(=O)(=O)N2CCN(c3ccccc3)CC2)c1 | 13% | 0% | -1 | 5.8µM* | ? | 105% | 0% | -14% | 23µM*
CCCCC(CC)CNC(=S)NCc1ccc(C)cc1 (centres undefined) | . | . | -2 | . | . | 32µM* | . | . | .
COc1ccc(N2CCN(C(=O)CSc3nnc4n3C(C)(C)Cc3ccccc3-4)CC2)cc1 | 4% | 0% | -3 | ? | -7% | -14% | . | . | .
Cc1oc(-c2nc(C#N)c(NCc3cccnc3)o2)cc1S(=O)(=O)N(C)C | . | . | 3 | . | . | 7% | . | . | .
C[n+]1c2n(c3ccccc31)N=C(c1ccccc1)CS2 | 0% | 8.9µM* | -7 | 3.7µM* | ? | -8% | 0% | -9% | .
CS(=O)(=O)Oc1ccc2c(c1)O/C(=C\c1ccc(-c3ccccc3)cc1)C2=O | . | . | -5 | . | . | 2% | . | . | .
Cc1nc(C(=O)Nc2nn(Cc3ccccc3)c3cc(OC(C)C)ccc23)c(C)o1 | . | . | . | . | . | 27% | . | . | .
CCCCN(CC)S(=O)(=O)c1ccc(C(=O)Nc2nnc(-c3cccs3)o2)cc1 | 0% | 0% | -3 | 2.3µM* | -18% | . | 3% | ? | 7.3µM*
